# Measured values published in publication PMC11062922 (Nature Chemical Biology, 2023).
# System: PTK6
# Set-up: species or system human, MV4-11 + K-562 + COLO205 + SK-N-BE2 + OVCAR-8
# Conditions: read-out: apparent Kd; compound concentrations:100 nM and 1000 nM (sheet 'Samples'); n = 1
row,SMILES,potency estimated from few doses
1,O=C1NC(=O)C(N2CCc3ccccc32)=C1c1ccccc1Cl [SB-373598],0.606 µM
2,Cl.Cl.NCC(C(=O)Nc1cc(Br)c(-c2ccnc3[nH]ccc23)s1)c1ccccc1.NCC(C(=O)Nc1cc(Br)c(-c2ccnc3[nH]ccc23)s1)c1ccccc1 (centres unmarked) [GSK1269851A],1.45 µM
3,CC(C)N1CCC(n2cnc(-c3ccc(F)cc3)c2-c2ccnc(N)n2)CC1 [SB-223132],1.39 µM
4,CNC(=O)c1ccccc1Nc1nc(Nc2ccc(N3CCOCC3)cc2)ncc1Cl.Cl [GSK1576028A],0.297 µM
5,CN1C[C@@H]2Cn3c(c(C4=C(c5cn(C)c6ccccc56)C(=O)NC4=O)c4ccccc43)C[C@H]2C1.Cl [RO0320234-001],0.97 µM
6,Cc1ccc2c(-c3ccncc3)c(-c3ccc(F)cc3)nn2c1.Cl [GW461484A],0.871 µM

# Molecular target: Q6ZSR9 (human, UniProt Q6ZSR9)
# Sequence (Q6ZSR9 whole entry, looked up): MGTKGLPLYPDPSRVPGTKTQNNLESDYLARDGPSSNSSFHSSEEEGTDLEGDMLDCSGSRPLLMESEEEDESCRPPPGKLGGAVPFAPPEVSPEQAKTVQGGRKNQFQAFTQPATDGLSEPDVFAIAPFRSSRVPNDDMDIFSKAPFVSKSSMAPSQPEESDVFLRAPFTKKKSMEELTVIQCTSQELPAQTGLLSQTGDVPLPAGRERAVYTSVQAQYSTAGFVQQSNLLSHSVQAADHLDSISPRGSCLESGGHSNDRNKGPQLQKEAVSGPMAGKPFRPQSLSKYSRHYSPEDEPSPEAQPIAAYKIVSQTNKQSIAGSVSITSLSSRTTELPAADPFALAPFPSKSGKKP
# Set-up: species or system MV4-11 + K-562 + COLO205 + SK-N-BE2 + OVCAR-8
# Conditions: read-out: apparent Kd; compound concentrations:100 nM and 1000 nM (sheet 'Samples'); n = 1
row,SMILES,potency estimated from few doses
1,NCCNS(=O)(=O)c1ccc(-c2ccnc3[nH]ccc23)cc1 [GSK977617A],0.45 µM
2,O=C1NC(=O)C(N2CCc3ccccc32)=C1c1ccccc1Cl [SB-373598],0.28 µM
3,Cl.Cl.NCC(C(=O)Nc1cc(Br)c(-c2ccnc3[nH]ccc23)s1)c1ccccc1.NCC(C(=O)Nc1cc(Br)c(-c2ccnc3[nH]ccc23)s1)c1ccccc1 (centres unmarked) [GSK1269851A],0.0544 µM
4,CC(C)N1CCC(n2cnc(-c3ccc(F)cc3)c2-c2ccnc(N)n2)CC1 [SB-223132],0.581 µM
5,CNC(=O)c1ccccc1Nc1nc(Nc2ccc(N3CCOCC3)cc2)ncc1Cl.Cl [GSK1576028A],0.116 µM
6,CN1C[C@@H]2Cn3c(c(C4=C(c5cn(C)c6ccccc56)C(=O)NC4=O)c4ccccc43)C[C@H]2C1.Cl [RO0320234-001],0.533 µM
7,Cc1ccc2c(-c3ccncc3)c(-c3ccc(F)cc3)nn2c1.Cl [GW461484A],0.942 µM

# System: RET
# Set-up: species or system human, MV4-11 + K-562 + COLO205 + SK-N-BE2 + OVCAR-8
# Conditions: read-out: apparent Kd; compound concentrations:100 nM and 1000 nM (sheet 'Samples'); n = 1
row,SMILES,potency estimated from few doses
1,NCCNS(=O)(=O)c1ccc(-c2ccnc3[nH]ccc23)cc1 [GSK977617A],0.569 µM
2,O=C1NC(=O)C(N2CCc3ccccc32)=C1c1ccccc1Cl [SB-373598],0.239 µM
3,Cl.Cl.NCC(C(=O)Nc1cc(Br)c(-c2ccnc3[nH]ccc23)s1)c1ccccc1.NCC(C(=O)Nc1cc(Br)c(-c2ccnc3[nH]ccc23)s1)c1ccccc1 (centres unmarked) [GSK1269851A],0.539 µM
4,CC(C)N1CCC(n2cnc(-c3ccc(F)cc3)c2-c2ccnc(N)n2)CC1 [SB-223132],0.579 µM
5,CNC(=O)c1ccccc1Nc1nc(Nc2ccc(N3CCOCC3)cc2)ncc1Cl.Cl [GSK1576028A],0.0939 µM
6,CN1C[C@@H]2Cn3c(c(C4=C(c5cn(C)c6ccccc56)C(=O)NC4=O)c4ccccc43)C[C@H]2C1.Cl [RO0320234-001],0.371 µM
7,Cc1ccc2c(-c3ccncc3)c(-c3ccc(F)cc3)nn2c1.Cl [GW461484A],0.683 µM
